One assay has as its target STAP2. Put plainly: pooled miR-30 sensor sort-seq; sequence = guide strand. As to conditions: shRNA.
In turn, TAGCCTAGCACCTTCTCGTAGT gave a sensor-assay potency score (higher = more potent) of -0.174.

In the case of TTCCACATCGATCACGTACTTG, the sensor-assay potency score (higher = more potent) was -0.479.

The sequence TAGTTCTCTTCCTGGTTCGGTA registered a sensor-assay potency score (higher = more potent) of -0.765.

For the sequence TTCTTCTCTAGAAAGCTCTCAT, the sensor-assay potency score (higher = more potent) was -0.00657.

Sequence TAGAAAGCTCTCATAGTAGTGT registered a sensor-assay potency score (higher = more potent) of 0.706.

With TTGAGCTTCTCCACGTGCTGGA, the sensor-assay potency score (higher = more potent) is 0.441.

TACCTTGAACTTGATCTCCTGA had a sensor-assay potency score (higher = more potent) of 0.355.

The sequence TTCTCATAGTCAACAGCTGGGC showed a sensor-assay potency score (higher = more potent) of -0.883.

The next assay concerns the target STARD13. The assay is described as above. As to conditions: shRNA.
TTGCTGAATACTTTGAGGCAGG displayed a sensor-assay potency score (higher = more potent) of -0.948.

For TAGTCGGGAACTTTCATCCTCT, the sensor-assay potency score (higher = more potent) was 0.0488.

TGACCTTTCAGGTCTATCCTGC had a sensor-assay potency score (higher = more potent) of 0.102.

Turning to TTGTTCAACGTATTTAGTCGTC, the sensor-assay potency score (higher = more potent) was -0.155.

Regarding TTTGTAGTCGGGAACTTTCATC, the sensor-assay potency score (higher = more potent) was -0.697.

Turning to TATAACTGAGCGTATTGCGGGA, the sensor-assay potency score (higher = more potent) was -0.462.

In turn, TTAGTCGTCTGCAAAGAGGTTC yielded a sensor-assay potency score (higher = more potent) of -0.341.

Regarding TTGTAGTCTGATCAAATCGCAA, the sensor-assay potency score (higher = more potent) is -1.15.

The sequence ATGAACTTTGGAACTGACCATG displayed a sensor-assay potency score (higher = more potent) of -1.26.

The sequence TTGAATTTTAGTCACTAGCTGA gave a sensor-assay potency score (higher = more potent) of -0.1.

On to TTGTCATAGATACTGACTCGGC, for which the sensor-assay potency score (higher = more potent) was -0.87.

As for TATTTCTTCTGTATGACTCGTG, the sensor-assay potency score (higher = more potent) was determined as 0.941.

The target in a further assay is STARD3NL. The assay is described as above. As to conditions: shRNA.
TTGATTAGGAATACAGCACAAG had a sensor-assay potency score (higher = more potent) of -0.839.

In turn, TATTACAATAAATAAATCTTTA yielded a sensor-assay potency score (higher = more potent) of -1.13.

For the sequence TTTCTTCTTCTGCTTCTTGAGG, the sensor-assay potency score (higher = more potent) was -0.759.

In the case of TTAGCTGTTCAATAAAGCCAGC, the sensor-assay potency score (higher = more potent) was -0.902.

Sequence TAAATAAATCTTTATTAGCTGT yielded a sensor-assay potency score (higher = more potent) of -0.476.

On to TTGAAATCCAGGAACCACGTCT, for which the sensor-assay potency score (higher = more potent) turned out to be 0.74.

As to TTTGCTAGTAAAAAGGCACTGG, the sensor-assay potency score (higher = more potent) turned out to be 0.563.

Regarding TACTTCAATATATTAAGTCTTT, the sensor-assay potency score (higher = more potent) was -0.927.

Consider TTCAACTTTACTGTCGACAGGG, for which the sensor-assay potency score (higher = more potent) came out at 0.68.

TTTAAATCGAAAAACTGCCAGA yielded a sensor-assay potency score (higher = more potent) of -0.348.

For the sequence TTTAACTCTATTATCCACAGTA, the sensor-assay potency score (higher = more potent) is 0.804.

In the case of TGAAGCATCCTGAACTATCAGG, the sensor-assay potency score (higher = more potent) is -0.809.

For the next assay, the target named is STARD3. The assay is described as above. The settings on record: shRNA.
TTCCACTCGCTGCAGGATCTGG displayed a sensor-assay potency score (higher = more potent) of -1.17.

TTAAGAATCCAGACAAAGGTGC registered a sensor-assay potency score (higher = more potent) of -0.169.

Turning to TTGACAATGAGGAATGCACTGG, the sensor-assay potency score (higher = more potent) worked out at 0.205.

Regarding TGTGTTGGTATTCAGTTCGATG, the sensor-assay potency score (higher = more potent) is -1.58.

Sequence TTCAGGATAAACGTCTTGCCGT displayed a sensor-assay potency score (higher = more potent) of -0.566.

Sequence TTTTCTTCCCAGCAACTTCTTC returned a sensor-assay potency score (higher = more potent) of -1.04.

Turning to TAGGACTTTGAAGTCAAGGAAC, the sensor-assay potency score (higher = more potent) was -1.37.

In turn, TTATTCTTCTCAAACTTCCAGT yielded a sensor-assay potency score (higher = more potent) of -0.167.
Note: reference of the scale not given here.
